{
  "source": "PubChem BioAssay AID1963321",
  "about": "(National Center for Advancing Translational Sciences (NCATS), 2024)",
  "note": "Records with an inconclusive call do not appear. A call without a number means that no potency is given here. Active and inactive are the calls of the source. Calls come from the whole dose curve.",
  "data": [
    {"target": "cAMP-dependent protein kinase catalytic subunit alpha (Homo sapiens) (UniProt P17612)", "assay": "Protein Kinase A (PKA-HiBiT) enzymatic inhibition screen - Functional assay", "conditions": "luminescence; series mostly up to 57.5 µM", "outline": "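PKA-N-HiBiT enzyme (10 nM final) with 87.5 uM ATP preincubated 30 min at room temperature with compounds. Kemptide substrate then added for 3 h; residual ATP read by Kinase-Glo Plus luminescence, H-89 as positive control.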", "values": [
      {"molecule": "CN1CCN(CCCNc2ncc(Cl)c(-c3cc4c(C(=O)NC5CC5)cccc4s3)n2)CC1", "Potency": "inactive"},
      {"molecule": "N#Cc1ccc2ncnc(NCCc3ccccc3)c2c1", "Potency": "inactive"},
      {"molecule": "Cc1sc2c(c1C)C(c1ccc(Cl)cc1)=N[C@@H](CC(=O)Nc1ccc(OCCOCCOCCOCCNc3cccc4c3C(=O)N(C3CCC(=O)NC3=O)C4=O)cc1)c1nnc(C)n1-2", "note": "(stereo partly specified)", "Potency": "inactive"},
      {"molecule": "Cn1ncc(NC(=O)c2nc(-c3c(F)cccc3F)sc2N)c1N1CC[C@@H](N)[C@H](F)CC1", "Potency": "inactive"},
      {"molecule": "Cc1[nH]nc2ncc(C(=O)N3CCC[C@H]3c3ccc(Cl)cc3)cc12", "Potency": "inactive"},
      {"molecule": "CCN(CC)CCOc1ccc(Nc2ncc3cc(-c4c(Cl)cccc4Cl)c(=O)n(C)c3n2)cc1", "Potency": "inactive"},
      {"molecule": "Nc1nc(NCCNc2ncc(-n3ccnc3)c(-c3ccc(Cl)cc3Cl)n2)ccc1[N+](=O)[O-]", "Potency": "inactive"},
      {"molecule": "CC(C)n1nc(-c2cc3cc(O)ccc3[nH]2)c2c(N)ncnc21", "Potency": "inactive"},
      {"molecule": "O=c1cc(N2CCOCC2)nc2c3ccccc3ccn12", "Potency": "inactive"},
      {"molecule": "COc1cc2c(Oc3ccc(NC(=O)C4(C(=O)Nc5ccc(F)cc5)CC4)cc3F)ccnc2cc1OCCCN1CCOCC1", "Potency": "inactive"},
      {"molecule": "C=CC(=O)Nc1cccc(Oc2nc(Nc3ccc(N4CCN(C)CC4)cc3OC)ncc2Cl)c1", "Potency": "inactive"},
      {"molecule": "CC1(C)OCCn2c1nc1c(N3CCOCC3)nc(-c3cnc(N)nc3)nc12", "Potency": "inactive"},
      {"molecule": "Cc1cccc(/C=N/Nc2cc(N3CCOCC3)nc(OCCc3ccccn3)n2)c1", "Potency": "inactive"},
      {"molecule": "Cc1cc(F)ccc1-c1nc(NC(CO)CO)nc2c1ccc(=O)n2-c1c(F)cccc1F", "Potency": "inactive"},
      {"molecule": "COc1cc2nccc(Oc3ccc(NC(=O)Nc4ccc(F)cc4F)c(F)c3)c2cc1OC", "Potency": "inactive"},
      {"molecule": "c1ccc(-c2oc3ncnc(NC[C@@H]4CCCO4)c3c2-c2ccccc2)cc1", "Potency": "inactive"},
      {"molecule": "Cc1cc(Nc2cc(N3CCN(C)CC3)nc(Sc3ccc(NC(=O)C4CC4)cc3)n2)n[nH]1", "Potency": "inactive"},
      {"molecule": "S=C(NCc1ccc2c(c1)OCO2)N1CCN(c2ncnc3c2oc2ccccc23)CC1", "Potency": "inactive"},
      {"molecule": "COc1cc(N2CCOCC2)ccc1Nc1ncc(Cl)c(Nc2ccccc2NS(C)(=O)=O)n1", "Potency": "inactive"},
      {"molecule": "Cc1ncc(NC(=O)c2ccc(CN3CCN(C)CC3)c(C(F)(F)F)c2)cc1Nc1nccc(-c2cccnc2)n1", "Potency": "inactive"},
      {"molecule": "COc1cc2ncnc(-n3nc(-c4ccccn4)nc3N)c2cc1OC", "Potency": "inactive"},
      {"molecule": "O=C1CCC(N2C(=O)c3ccccc3C2=O)C(=O)N1", "note": "(stereo unspecified)", "Potency": "inactive"},
      {"molecule": "CNC(=O)c1ccccc1Sc1ccc2c(/C=C/c3ccccn3)n[nH]c2c1", "Potency": "inactive"},
      {"molecule": "N#Cc1cccc(-c2c[nH]c3ncnc(N4CCOCC4)c23)c1", "Potency": "inactive"},
      {"molecule": "CCn1c(=O)c(-c2ccc(Cl)cc2Cl)cc2cnc(Nc3ccc(N4CCNCC4)c(F)c3)nc21", "Potency": "inactive"},
      {"molecule": "Cc1ccc(C(=O)Nc2ccc(Oc3cc4cnn(C)c4cc3-c3cn[nH]c3)c(F)c2)c(=O)n1-c1ccc(F)cc1", "Potency": "inactive"},
      {"molecule": "CC(C)CCN1c2nc(Nc3cc(F)c(O)c(F)c3)ncc2N(C)C(=O)C1C", "note": "(stereo unspecified)", "Potency": "inactive"},
      {"molecule": "CCN1/C(=C\\C(C)=O)Sc2ccc(OC)cc21", "Potency": "inactive"},
      {"molecule": "Cc1nc(NC(=O)N2CCC[C@H]2C(N)=O)sc1-c1ccnc(C(C)(C)C(F)(F)F)c1", "Potency": "inactive"},
      {"molecule": "Nc1ncnc2c1c(-c1cnc3[nH]ccc3c1)nn2C1CCCC1", "Potency": "inactive"},
      {"molecule": "Cc1c(Cl)cccc1S(=O)(=O)Nc1nc(NCCc2ccccc2)nc2c1CN(Cc1ccccc1)CC2", "Potency": "inactive"}
    ]}
  ]
}
